# Source: PubChem BioAssay (NCATS)
# Values joined by “and” are separate entries in the source; they are usually repeats but may differ in a detail not shown here. Identical values can stand only once. Results filed as inconclusive are left out. Unmarked numbers belong to inactive results. Active and inactive are the calls of the source. Calls come from the whole dose curve; as a rule, active = well fitted curve in the direction sought with a large enough effect; inconclusive = small, poorly fitted or top-dose-only effect, or another doubt; inactive = no such curve, though single readings can be large; an effect the other way counts as inactive or inconclusive.
# Experiments:
# [1] = Viability qHTS for spleen associated tyrosine kinase inhibitor (SYKi) naive MV4-11 cells (AID 1963823); note: nearly all actives have a fitted effect of over 40% in size; note: potency is the fitted concentration of half-maximal effect
# In short: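 SYK inhibitor-naive MV4-11 cells, 500 per well, exposed to compounds for 72 hr at 37 C, 5% CO2. Viability read as CellTiter-Glo luminescence after 10 min at room temperature.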
# [2] = Viability qHTS for spleen associated tyrosine kinase inhibitor (SYKi) drug resistant MV4-11 cells (AID 1963824); note: nearly all actives have a fitted effect of over 35% in size; note: potency is the fitted concentration of half-maximal effect
# In short: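 SYK inhibitor-resistant MV4-11 AML cells, 500 per well, added to predispensed compounds and incubated 72 hr at 37 C, 5% CO2. Viability measured by CellTiter-Glo luminescence after 10 min at room temperature.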
# [3] = Cellular viability qHTS for adrenocortical cancer (ACC) cell line SW-13 (AID 1963989); conditions: SW-13 ACC cells viability, CellTiter-Glo, 48 h; activity (max response): hits give low values; note: nearly all actives have a fitted effect of over 65% in size; note: potency is the fitted concentration of half-maximal effect;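 for activity (max response): cells grown in serum-free medium with ITS supplement; % is set by controls: 0 for no effect and ±100 for the full control effect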
# In short: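 Here, serum-free SW-13 cultures were dosed up to 46 uM. Following 48 h, ATP-dependent luminescence (CellTiter-Glo) reported viable cells, and logistic modeling produced IC50 values.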
# [4] = Quantitative highthroughput screen to assess conditional lethalithy of P12 Ichikawa cells grown in Human Plasma-Like Medium with dialyzed fetal bovine serum (HPLM+ds) (AID 1963879); conditions: Potency: viability; note: series mostly up to about 46 µM; nearly all actives have a fitted effect of over 35% in size
# In short: (§1)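 Each medium arm—HPLM with 10% dialyzed FBS, or RPMI1640 with 5 mM glucose and 10% untreated or dialyzed FBS—was screened against an 11-point, 3-fold compound titration for 48 h at 37 °C, with CellTiter-Glo luminescence as endpoint.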
# [5] = Cellular viability qHTS for adrenocortical cancer (ACC) cell line NCI-H295R (AID 1963990); note: nearly all actives have a fitted effect of over 60% in size; note: potency is the fitted concentration of half-maximal effect
# In short: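 Viability of NCI-H295R after 48 h of treatment (final up to 46 uM) measured through cellular ATP luminescence.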
# [6] = Quantitative highthroughput screen to assess conditional lethalithy of SEM cells grown in Human Plasma-Like Medium with dialyzed fetal bovine serum (HPLM+ds) (AID 1963882); note: series mostly up to about 46 µM; nearly all actives have a fitted effect of over 35% in size
# In short: as §1
# [7] = Quantitative highthroughput screen to assess conditional lethalithy of SEM cells grown in RPMI1640 with unreated serum (RPMI+s) (AID 1963883); note: nearly all actives have a fitted effect of over 35% in size; note: potency is the fitted concentration of half-maximal effect;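 for Viability: 100% = DMSO wells and 0% = empty wells without cells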
# In short: as §1
# [8] = Quantitative highthroughput screen to assess conditional lethalithy of P12 Ichikawa cells grown in RPMI1640 with dialyzed fetal bovine serum (RPMI+ds) (AID 1963880); conditions: Potency: P12-Ichikawa viability
# In short: as §1
compound,measurement,setting,value
c1ccc2c(c1)Nc1ccccc1S2,Potency,[1],inactive
same,Potency,[2],inactive
same,activity (max response),[3],-23.4%
COP(=S)(OC)Oc1ccc(Sc2ccc(OP(=S)(OC)OC)cc2)cc1,Potency,[1],inactive
same,Potency,[2],inactive
same,activity (max response),[3],9.16%
COc1ccc(N(C(=O)Oc2c(C)cccc2C)c2ccnc(Nc3ccc(N4CCN(C)CC4)cc3)n2)c(OC)c1,Potency,[1],1.48 µM (active)
same,Potency,[2],1.16 µM (active) and 2.35 µM (active)
same,Potency,[4],inactive
same,Potency,[3],8.91 µM (active)
same,Potency,[5],12.6 µM (active)
CC(=O)OC1(c2ccccc2)CCN(CCc2ccccc2)CC1,Potency,[1],39.3 µM (active)
same,Potency,[2],44.1 µM (active)
same,activity (max response),[3],-14.1%
COC[C@@H](NC(C)=O)C(=O)NCc1ccccc1,Potency,[1],inactive
same,Potency,[2],inactive
same,Potency,[6],inactive
same,Potency,[7],inactive
same,activity (max response),[3],8.1% and 13.7%
same,Potency,[5],inactive
Clc1ccc(COC(Cn2ccnc2)c2ccc(Cl)cc2Cl)cc1 (centres undefined),Potency,[1],8.33 µM (active)
same,Potency,[2],8.33 µM (active)
same,Potency,[3],25.1 µM (active)
CN1CCN(c2ccc([N+](=O)[O-])c3no[n+]([O-])c23)CC1,Potency,[1],8.33 µM (active)
same,Potency,[2],8.33 µM (active)
same,Potency,[8],inactive
same,activity (max response),[3],1.98%
CCOC(=O)CC(SP(=S)(OC)OC)C(=O)OCC (centres undefined),Potency,[1],inactive
same,Potency,[2],inactive
same,activity (max response),[3],13.7% and 6.35%
same,Potency,[5],inactive
O=C(O)CCCc1ccc(N(CCCl)CCCl)cc1,Potency,[1],inactive
same,Potency,[2],inactive
same,Potency,[7],23.5 µM (active)
same,activity (max response),[3],1.67% and -8.76%
same,Potency,[5],inactive
COC[C@H]1OC(=O)c2coc3c2[C@@]1(C)C1=C(C3=O)[C@@H]2CC[C@H](O)[C@@]2(C)C[C@H]1OC(C)=O,Potency,[1],1.66 µM (active)
same,Potency,[2],1.66 µM (active)
same,activity (max response),[3],-16.1%
